Each structure is given as a SMILES string. Records with an inconclusive call do not appear. A number with no mark means an inactive call. Activity calls are given as the source filed them. Calls follow the shape of the dose curve; as a rule, active = well fitted cell-killing curve with a large enough effect in the repeat runs; inconclusive = weak or mixed curves, or effect the other way; inactive = flat fitted curve, though single readings scatter.

Experiment [1] is described as follows: cAMP Responsive Elements (CRE) small molecule antagonists, cell-based qHTS assay: qHTS cell viability counter screen (AID 2060913). Also: nearly all actives have a fitted effect of over 40% in size. The settings on record: CRE-bla HEK293T viability, CellTiter-Glo luminescence, 5 h; series mostly up to 92.4 µM. The essentials:
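Viability of NKH477-stimulated (0.25 uM final) CRE-bla HEK293T cells is measured by CellTiter-Glo luminescence following 3 hrs compound exposure at 37 C.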

Experiment [2] in a line: cAMP Responsive Elements (CRE) small molecule agonists, cell-based qHTS assay: qHTS cell viability counter screen (AID 2060914).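 Also: viability read after 3 h of compound exposure; nearly all actives have a fitted effect of over 50% in size.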 The settings on record: CRE-bla HEK293T viability, CellTiter-Glo luminescence, 5 h; series mostly up to 92.4 µM. The essentials:
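Cells are seeded and incubated 18 h, treated with compounds in DMSO for 3 h, read for the bla reporter, then given CellTiter-Glo; luminescence is measured after 30 min at room temperature.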
A general note: qHTS replaces the single test concentration by a dilution series.
% is scaled to controls: 0 for no effect and ±100 for the full control effect; potency is read from the fitted curve at half-maximal effect.

In the case of `c1ccc(-c2nn[nH]n2)cc1`, the Potency entry in experiment [1] and in experiment [2] was “inactive” each time.
As to `CC(=O)OC1CCCCC1`, the Potency result in experiment [1] and in experiment [2] was “inactive” throughout.
In the case of `CN1CC(=O)NC1=N`, the Potency result in experiment [1] and in experiment [2] was “inactive” in each case.
As for `CCCCC/C=C/CC(=O)OC`, the Potency result in experiment [1] and in experiment [2] was “inactive” throughout.
Take `C#C[C@]1(O)CC[C@H]2[C@@H]3[C@H](C)CC4=C(CCC(=O)C4)[C@H]3CC[C@@]21C`: the Potency result in experiment [1] and in experiment [2] was “inactive” in each case.
Take `NC(=O)c1cccnc1`: the Potency entry in experiment [1] and in experiment [2] was “inactive” throughout.
Take `CC(=O)Oc1ccc([N+](=O)[O-])cc1CCl`: the Potency entry in experiment [1] and in experiment [2] was “inactive” each time.
In the case of `CC(C)(C)N`, the Potency result in experiment [1] and in experiment [2] was “inactive” throughout.
As to `C=C1CC[C@H]2C[C@@H]1C2(C)C`, the Potency entry in experiment [1] and in experiment [2] was “inactive” in each case.
Consider `CO/N=C(\C(=O)N[C@@H]1C(=O)N2C(C(=O)O)=C(CSc3nc(=O)c(O)nn3C)CS[C@H]12)c1csc(N)n1`, for which the Potency result in experiment [1] and in experiment [2] was “inactive” each time.
Take `[O-][n+]1cccc(/C(Cl)=N/OC[C@@H](O)CN2CCCCC2)c1`: the Potency result in experiment [1] and in experiment [2] was “inactive” each time.
For the compound `CC(=O)OC1CC(C)OC(C)O1` (stereo not given), the Potency result in experiment [1] and in experiment [2] was “inactive” each time.
For `COc1cccc2c1C(=O)c1c(O)c3c(c(O)c1C2=O)C[C@@](O)(C(=O)CO)C[C@@H]3O[C@H]1C[C@H](N)[C@H](O)[C@H](C)O1`, the Potency result in experiment [1] and in experiment [2] was “inactive” in each case.
In the case of `O=[N+]([O-])c1ccccc1Nc1ccccc1`, the Potency result in experiment [1] and in experiment [2] was “inactive” throughout.
As to `CCOc1ccc(NS(=O)(=O)c2ccc(N)cc2)nn1`, the Potency result in experiment [1] and in experiment [2] was “inactive” each time.
`CCCCCCCCOc1ccccc1C(=O)Nc1ccc(C(=O)OCC[N+](C)(CC)CC)cc1`: the Potency result in experiment [1] and in experiment [2] was “inactive” throughout.
On to `O=C(O)C(=O)Nc1cccc(-c2nn[nH]n2)c1`, for which the Potency entry in experiment [1] and in experiment [2] was “inactive” throughout.
For `NC(CO)(CO)CO`, the Potency entry in experiment [1] and in experiment [2] was “inactive” each time.
For `CC(C)(C)C(=O)c1ccccc1`, the Potency entry in experiment [1] and in experiment [2] was “inactive” each time.
As to `CCCCCCCCOc1ccc(C(=O)O)cc1`, the Potency result in experiment [1] and in experiment [2] was “inactive” throughout.
In the case of `CCCCCOC(C)=O`, the Potency result in experiment [1] and in experiment [2] was “inactive” throughout.
For the compound `CCCC(=O)OC(C)(C)Cc1ccccc1`, the Potency entry in experiment [1] and in experiment [2] was “inactive” each time.
Consider `O=C(O)CNCC(=O)O`, for which the viability change, negative = cytotoxic in experiment [1] was 19.6% [at 8.39 µM]. Moreover, in experiment [2], the activity change, negative = cytotoxicity is -11.1% [at 8.39 µM].
On to `O=C(O)CSCC(=O)NC1CCSC1=O` (stereo not given), for which the Potency entry in experiment [1] and in experiment [2] was “inactive” in each case.
As for `O=C(Nc1ncc([N+](=O)[O-])s1)c1cccs1`, the Potency in experiment [1] was 21.1 µM (active); in experiment [2], 11.9 µM (active).
With `CC(=O)CC(c1ccc([N+](=O)[O-])cc1)c1c(O)c2ccccc2oc1=O` (stereo not given), the Potency result in experiment [1] and in experiment [2] was “inactive” in each case.
Consider `CC(CNC1CCCCC1)OC(=O)c1ccccc1` (stereo not given), for which the Potency result in experiment [1] and in experiment [2] was “inactive” in each case.
In the case of `Cc1cccc(O)c1`, the Potency result in experiment [1] and in experiment [2] was “inactive” each time.
Take `CNC(=O)c1ccccc1`: the Potency entry in experiment [1] and in experiment [2] was “inactive” each time.
Turning to `CC(C)C[P+](C)(CC(C)C)CC(C)C`, the Potency result in experiment [1] and in experiment [2] was “inactive” in each case.
Take `O=S(O)O`: in experiment [1], the viability change, negative = cytotoxic was 17.7% [at 18.9 µM]. For the same compound, the activity change, negative = cytotoxicity in experiment [2] is 3.71% [at 18.9 µM].
As to `CO/N=C(\C(=O)O)c1csc(NC(=O)CCl)n1`, the Potency result in experiment [1] and in experiment [2] was “inactive” in each case.
With `O=C(c1ccc(O)c(O)c1)c1ccc(O)cc1O`, the Potency entry in experiment [1] and in experiment [2] was “inactive” in each case.
Take `N[C@@H](C(=O)N[C@@H]1C(=O)N2C(C(=O)O)=C(Cl)CS[C@H]12)c1ccccc1`: the viability change, negative = cytotoxic in experiment [1] is 0.002% [at 8.39 µM]. The activity change, negative = cytotoxicity in experiment [2] is 8.3% [at 8.39 µM].
For the compound `O=C1CCCCC1`, the Potency result in experiment [1] and in experiment [2] was “inactive” throughout.
For `CCCNC(=O)NS(=O)(=O)c1ccc(Cl)cc1`, the Potency result in experiment [1] and in experiment [2] was “inactive” throughout.
For the compound `NC12CC3CC(CC(C3)C1)C2`, the Potency result in experiment [1] and in experiment [2] was “inactive” each time.
Turning to `O=C(c1ccc(OCCN2CCCCC2)cc1)c1c(-c2ccc(O)cc2)sc2cc(O)ccc12`, the Potency result in experiment [1] and in experiment [2] was “inactive” in each case.
For `COCN(COC)c1nc(N(COC)COC)nc(N(COC)COC)n1`, the Potency entry in experiment [1] and in experiment [2] was “inactive” in each case.
`CCCCOc1ccc(CC(=O)NO)cc1`: the Potency entry in experiment [1] and in experiment [2] was “inactive” throughout.
As for `CC1(C)O[C@@H]2C[C@H]3[C@@H]4C[C@H](F)C5=CC(=O)C=C[C@]5(C)[C@H]4[C@@H](O)C[C@]3(C)[C@]2(C(=O)CO)O1`, the Potency entry in experiment [1] and in experiment [2] was “inactive” each time.
`O=[N+]([O-])c1ccc2c(c1)Cc1ccccc1-2`: the Potency entry in experiment [1] and in experiment [2] was “inactive” in each case.
Consider `OC[C@H]1O[C@@H](OCCc2ccc(O)cc2)[C@H](O)[C@@H](O)[C@@H]1O`, for which the Potency entry in experiment [1] and in experiment [2] was “inactive” throughout.
Regarding `CC(C)NC(=O)NC(C)C`, the Potency entry in experiment [1] and in experiment [2] was “inactive” throughout.
Regarding `CC[N+](CC)(CC)Cc1ccccc1`, the Potency result in experiment [1] and in experiment [2] was “inactive” throughout.

The values above are taken from PubChem BioAssay (Tox21).
